Results: PubChem BioAssay (NCATS)
Values joined by “and” are separate entries in the source; they are usually repeats but may differ in a detail not shown here. Identical values can stand only once. Results filed as inconclusive are left out. Active and inactive are the calls of the source. Unless noted, the call rests on the fitted dose curve; in most records, active means well fitted curve in the direction sought with a large enough effect; inconclusive means small, poorly fitted or top-dose-only effect, or another doubt; inactive means no such curve, though single readings can be large; an effect the other way counts as inactive or inconclusive.

Experiments:
[1] = tested on: Zika virus NS2B-NS3 protease; assay: Primary screen GU AMC qHTS for Zika virus inhibitors (AID 1347154);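 further: 0% = no-inhibitor control and -100% = no-enzyme control; nearly all actives have a fitted effect of over 70% in size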
Method in brief: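 Unlinked Zika NS2B hydrophilic domain–NS3 protease complex at 25 nM in 10 mM Tris-HCl pH 8.0, 0.01% Tween 20, with an AMC peptide substrate. Fluorescence change (340/450 nm) over 15 min at room temperature, normalized to controls, fitted to 4-parameter Hill.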

[2] = Primary qHTS for small molecule stabilizers of the endoplasmic reticulum resident proteome: Secreted ER Calcium Modulated Protein (SERCaMP) assay (AID 1508630); further: on the % scale 0 is the no-effect control and ±100 the full control effect
Method in brief: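 GLuc-SERCaMP-expressing SH-SY5Y cells, pretreated 16 h with compound, are challenged with thapsigargin to empty ER calcium stores; after 4 h, coelenterazine is added directly to the medium and luminescence is imaged.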

[3] = target: Glucocorticoid receptor (Homo sapiens) (UniProt P04150); assay: GR-GFP Redistribution (AID 450;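 active means compounds whose dose series gives a full or clear partial fitted curve of increased nuclear translocation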; further: potency means the concentration at half of the fitted maximal effect); conditions: U2OS GR-GFP nuclear translocation, laser cytometry, 2 h
[4] = target: Glucocorticoid receptor (Homo sapiens) (UniProt P04150); assay: GR-EFC Redistribution (AID 451; calls by dose curve; further: potency means the concentration at half of the fitted maximal effect); conditions: CHO-K1 GR-EFC translocation, beta-gal luminescence, 2 h
Method in brief: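 CHO-K1 cells expressing nuclear EA and GR-ED fragments of b-gal; compounds titrated up to 46 uM final, 2 h at 37 C. GR nuclear translocation read as complemented b-gal luminescence after 1 h RT detection.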

[5] = target: Mitogen-activated protein kinase 10 (Mus musculus) (UniProt Q61831); assay: JNK3 AlphaScreen Assay (AID 530; active means well fitted curve in either direction with a large enough effect, not every such curve was filed as active;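 further: kinase came from lysate of stimulated human HepG2 cells; signal reports phosphorylation of biotinylated GST-cJun 1-79 at Ser73 with 10 µM ATP; on the % scale 0 is the no-effect control and ±100 the full control effect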)
Method in brief: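 Pre-activated (IL-1β/TNFα) JNK3 in HepG2 lysates phosphorylates biotin-GST-cJun(1-79), 10 uM ATP; anti-phospho-cJun(Ser73) AlphaScreen read at room temperature, pH 7.6 Tris buffer. Compounds pre-incubated 15 min as titrations.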

[6] = target: 3',5'-cyclic-AMP phosphodiesterase 4B (Homo sapiens) (UniProt Q07343); assay: qHTS Assay for Inhibitors of PDE-IV (AID 607; active means well fitted activation curve with a large enough effect in the main read-out, with a control signal flat, not every such curve was filed as active; further: % of control where 0% means no effect)
Method in brief: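 Cell-based read-out of cAMP via a modified cyclic nucleotide-gated channel and membrane potential dye (535/590 nm) in HEK293 cells expressing PDE4 endogenously. Compounds tested up to 22.9 uM final; 100 uM RO 20-1724 reference.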

[7] = qHTS Assay for Lipid Storage Modulators (AID 1519; calls by dose curve; on activity change, negative = inhibition: on the % scale 0 is the no-effect control and ±100 the full control effect); conditions: Drosophila S3 cells, BODIPY lipid droplet/cell ratio, laser cytometry, cells loaded with oleic acid; for activity change, negative = inhibition: at 57.5 µM (top of the series)
Method in brief: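 Cells seeded at 5,000 per well were treated with compounds over a concentration series and loaded with oleic acid (400 uM, as added). Lipid droplet fluorescence (488 nm excitation, 500-530 nm channel) was read by laser-scanning cytometry and normalized to 20 uM Triacsin C.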

[8] = target: DNA dC->dU-editing enzyme APOBEC-3G (Homo sapiens) (UniProt Q9HC16); assay: qHTS for inhibitors of Vif-A3G interactions: Validation (AID 588379); further: 0% is about no effect
Method in brief: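 HeLa cells stably expressing Vif and A3G-eYFP, 700 cells/well, incubated overnight at 37 deg C, then exposed to compound overnight at 37 deg C. Inhibition of Vif-mediated degradation read as increased yellow fluorescence (Ex 488/Em 500-530) by laser-scanning cytometry.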

[9] = Counterscreen qHTS for small molecule stabilizers of the endoplasmic reticulum resident proteome: GLuc-NoTag assay (AID 1508627);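 further: SH-SY5Y cells given compound then 100 nM thapsigargin to empty ER calcium; 0% = thapsigargin alone and -100% = DMSO vehicle control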
Method in brief: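 SH-SY5Y cells stably expressing constitutively secreted GLuc without SERCaMP tag, exposed to compound for 19 hr, then to 100 nM thapsigargin for 4 hr at 37C. Medium luciferase was read by coelenterazine luminescence without lysis.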

[10] = Cell Viability qHTS for small molecule stabilizers of the endoplasmic reticulum resident proteome (AID 1508629); conditions: cell viability counter-screen, 100 nM thapsigargin for final 4 h;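 further: compound exposure about 46 h in total before the viability read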; further: potency means the concentration at half of the fitted maximal effect;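 on max response: human SH-SY5Y neuroblastoma cells carrying the GLuc-SERCaMP reporter; on the % scale 0 is the no-effect control and ±100 the full control effect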
[11] = target: Cytochrome P450 3A4 (Homo sapiens) (UniProt P08684); assay: qHTS Assay for Inhibitors and Substrates of Cytochrome P450 3A4 (AID 884); further: potency means the concentration at half of the fitted maximal effect; nearly all actives have a fitted effect of over 50% in size
Method in brief: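 20 nM human CYP3A4 with 25 uM Luciferin-PPXE (at KM) in 200 mM KPO4, preincubated 10 min with compound; NADPH regeneration started a 60 min RT reaction. Luciferin detected by luminescence, normalized to 57 uM ketoconazole as full inhibition.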

[12] = target: Cytochrome P450 3A4 (Homo sapiens) (UniProt P08684); assay: qHTS Assay for Activators of Cytochrome P450 3A4 (AID 885); further: nearly all actives have a fitted effect of over 65% in size
Method in brief: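 Signal was normalized against complete inhibition by 57 uM ketoconazole. The reaction used 20nM CYP3A4 with 25uM Luciferin-PPXE, 10-min compound preincubation and a 60-min NADPH-supported step at RT.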

[13] = Confirmatory qHTS for small molecule stabilizers of the endoplasmic reticulum resident proteome: Secreted ER Calcium Modulated Protein (SERCaMP) assay (AID 1508628); further: nearly all actives have a fitted effect of over 40% in size; further: potency means the concentration at half of the fitted maximal effect
Method in brief: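 SH-SY5Y cells stably expressing GLuc-SERCaMP, treated 16 h with compound (primary 1.53, 7.67, 38.3 uM; confirmation 11 concentrations, up to 76.6 uM), then 100 nM thapsigargin for 4 h. Secreted Gaussia luciferase in medium read by coelenterazine luminescence.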

[14] = target: Cytochrome P450 1A2 (Homo sapiens) (UniProt P05177); assay: p450-cyp1a2 (AID 410; calls by dose curve; further: potency means the concentration at half of the fitted maximal effect;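 on activity change, negative = inhibition: -100% = full effect of reference inhibitor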)
Method in brief: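 20nM CYP1A2 with 100uM Luciferin-ME (at Km) in 100mM KPO4; compound preincubated 10 min, NADPH regeneration added, 60 min at room temperature. Luciferin quantified by luminescence after detection reagent; normalized to 57 uM furafylline.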

[15] = Confirmation and Secondary Assay for Modulators of Hemoglobin Beta Chain Splicing at IVS2 654 locus (AID 910);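 further: HeLa cells stably carrying EGFP split by mutant beta-globin IVS2-654 intron; % of control where 0% means no effect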
Method in brief: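 HeLa cells stably expressing EGFP interrupted by β-globin IVS2-654 intron, seeded overnight in Opti-MEM/2% FCS, then treated 2 days at 37 °C. Restored splicing read as total peak GFP intensity per well by laser scanning cytometry (488 nm excitation, 500–520 nm emission); 500 nM antisense PNA as control.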

[16] = Confirmation and Secondary Assay for Modulators of Hemoglobin Beta Chain Splicing at IVS2 705 locus (AID 930);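 further: HeLa cells stably expressing the EGFP-705 splicing reporter; GFP fluorescence per well restored by corrected splicing of the IVS2-705 intron in EGFP; % of control where 0% means no effect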
Method in brief: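 HeLa cells stably carrying EGFP interrupted by mutant beta-globin intron 2 (IVS2-705) treated 2 days at 37C with compound; 500 nM antisense PNA as control. Correct splicing read as total peak GFP intensity per well by laser-scanning cytometry.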

[17] = target: Ubiquitin carboxyl-terminal hydrolase 1 (Homo sapiens) (UniProt O94782); assay: Inhibitors of USP1/UAF1: Pilot qHTS (AID 504865);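 further: rhodamine fluorescence freed from ubiquitin-rhodamine substrate followed over time; top concentration of the series differs between compounds; on the % scale 0 is the no-effect control and ±100 the full control effect; nearly all actives have a fitted effect of over 35% in size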
Method in brief: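 Kinetic fluorescence assay: 1nM USP1/UAF1, 15 min compound preincubation, then 150nM Ub-Rho; 480/540 nm.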

[18] = target: Cytochrome P450 2D6 (Homo sapiens) (UniProt P10635); assay: qHTS Assay for Inhibitors and Substrates of Cytochrome P450 2D6 (AID 891); further: potency means the concentration at half of the fitted maximal effect; nearly all actives have a fitted effect of over 60% in size
Method in brief: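 Human CYP2D6 (5 nM) with 30 uM Luciferin-ME EGE (at Km) in 100 mM KPO4, compound preincubated 10 min, then NADPH regeneration system for 60 min at room temperature. Luciferin read by luminescence; normalized to 1.43 uM quinidine.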

[19] = target: Cytochrome P450 2C19 (Homo sapiens) (UniProt P33261); assay: qHTS Assay for Inhibitors and Substrates of Cytochrome P450 2C19 (AID 899); further: potency means the concentration at half of the fitted maximal effect; nearly all actives have a fitted effect of over 60% in size
Method in brief: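 Signal comes from luciferase acting on luciferin released by CYP2C19-mediated hydroxylation of Luciferin-H EGE, 10uM (KM). Assay mix: 5nM enzyme, 50mM KPO4; 60 min at 37C with NADPH regeneration. Data normalized against 57uM ketoconazole.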

[20] = target: Cytochrome P450 2C9 (Homo sapiens) (UniProt P11712); assay: qHTS Assay for Inhibitors and Substrates of Cytochrome P450 2C9 (AID 883); further: on the % scale 0 is the no-effect control and ±100 the full control effect; nearly all actives have a fitted effect of over 60% in size
Method in brief: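 Signal: luciferase luminescence reporting luciferin produced by CYP2C9. Conditions: 10nM enzyme, Luciferin-H 100uM at KM, 25mM KPO4, 37C, 60 min NADPH-driven reaction. Reference: 57uM sulphaphenazole as 100% inhibition.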

[21] = measured here: cell count channel max response
[22] = measured here: lipid channel max response

Sequence of Glucocorticoid receptor (Homo sapiens) (P04150 whole entry, looked up, the tested form may be a part): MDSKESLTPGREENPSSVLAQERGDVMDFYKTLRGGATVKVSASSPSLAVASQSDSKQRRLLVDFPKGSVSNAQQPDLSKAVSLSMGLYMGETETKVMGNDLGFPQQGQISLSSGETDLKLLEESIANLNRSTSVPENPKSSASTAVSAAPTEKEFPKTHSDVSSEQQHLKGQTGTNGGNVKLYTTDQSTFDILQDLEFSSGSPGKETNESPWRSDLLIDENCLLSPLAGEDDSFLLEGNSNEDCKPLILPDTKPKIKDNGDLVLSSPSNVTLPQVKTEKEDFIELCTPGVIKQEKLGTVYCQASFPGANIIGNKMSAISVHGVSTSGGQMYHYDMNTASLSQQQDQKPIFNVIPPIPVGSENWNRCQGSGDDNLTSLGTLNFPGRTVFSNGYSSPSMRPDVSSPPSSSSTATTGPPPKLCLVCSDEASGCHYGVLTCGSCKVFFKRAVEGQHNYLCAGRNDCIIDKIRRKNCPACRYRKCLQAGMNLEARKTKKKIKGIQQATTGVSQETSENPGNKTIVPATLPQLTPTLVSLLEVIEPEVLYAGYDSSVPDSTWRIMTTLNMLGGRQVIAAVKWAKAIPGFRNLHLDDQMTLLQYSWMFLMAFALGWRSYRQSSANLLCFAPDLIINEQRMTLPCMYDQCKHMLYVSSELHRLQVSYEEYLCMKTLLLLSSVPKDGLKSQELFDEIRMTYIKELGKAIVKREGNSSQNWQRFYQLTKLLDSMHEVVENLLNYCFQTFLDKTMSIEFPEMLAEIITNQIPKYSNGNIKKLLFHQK
Sequence of Cytochrome P450 1A2 (Homo sapiens) (P05177 whole entry, looked up): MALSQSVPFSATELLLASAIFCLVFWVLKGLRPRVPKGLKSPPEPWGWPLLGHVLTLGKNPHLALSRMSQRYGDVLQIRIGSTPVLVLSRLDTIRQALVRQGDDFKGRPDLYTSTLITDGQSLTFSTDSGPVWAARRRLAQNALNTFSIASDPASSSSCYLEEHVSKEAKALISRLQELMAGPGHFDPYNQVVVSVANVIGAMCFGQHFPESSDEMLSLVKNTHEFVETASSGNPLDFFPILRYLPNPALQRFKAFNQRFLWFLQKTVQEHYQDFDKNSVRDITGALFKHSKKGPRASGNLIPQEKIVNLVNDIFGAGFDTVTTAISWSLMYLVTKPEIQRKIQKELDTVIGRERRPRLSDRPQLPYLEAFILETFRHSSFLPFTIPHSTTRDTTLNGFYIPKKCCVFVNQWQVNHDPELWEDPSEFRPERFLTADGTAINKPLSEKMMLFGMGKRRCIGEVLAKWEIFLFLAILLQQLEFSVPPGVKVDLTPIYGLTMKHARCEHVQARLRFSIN
Sequence of Ubiquitin carboxyl-terminal hydrolase 1 (Homo sapiens) (O94782 whole entry, looked up): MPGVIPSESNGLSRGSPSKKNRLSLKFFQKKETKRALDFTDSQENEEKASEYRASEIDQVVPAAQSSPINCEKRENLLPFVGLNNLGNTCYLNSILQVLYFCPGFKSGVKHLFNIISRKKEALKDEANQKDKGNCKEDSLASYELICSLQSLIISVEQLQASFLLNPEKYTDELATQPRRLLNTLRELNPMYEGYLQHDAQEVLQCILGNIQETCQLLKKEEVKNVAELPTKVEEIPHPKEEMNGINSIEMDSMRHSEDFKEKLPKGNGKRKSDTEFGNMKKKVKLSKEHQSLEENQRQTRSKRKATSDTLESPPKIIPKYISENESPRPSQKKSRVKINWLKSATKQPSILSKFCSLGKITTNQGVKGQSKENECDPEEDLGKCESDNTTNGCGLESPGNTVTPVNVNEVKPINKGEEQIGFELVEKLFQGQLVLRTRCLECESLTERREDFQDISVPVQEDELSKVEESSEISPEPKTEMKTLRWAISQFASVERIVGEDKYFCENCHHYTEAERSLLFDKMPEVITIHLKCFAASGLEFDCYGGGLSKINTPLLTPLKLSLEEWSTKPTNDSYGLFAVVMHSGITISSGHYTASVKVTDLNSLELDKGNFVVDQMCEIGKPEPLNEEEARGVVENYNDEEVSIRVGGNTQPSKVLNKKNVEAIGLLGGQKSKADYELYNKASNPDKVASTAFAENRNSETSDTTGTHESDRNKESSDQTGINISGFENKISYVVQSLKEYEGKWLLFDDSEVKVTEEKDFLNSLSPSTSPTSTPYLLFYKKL
Sequence of Cytochrome P450 3A4 (Homo sapiens) (P08684 whole entry, looked up): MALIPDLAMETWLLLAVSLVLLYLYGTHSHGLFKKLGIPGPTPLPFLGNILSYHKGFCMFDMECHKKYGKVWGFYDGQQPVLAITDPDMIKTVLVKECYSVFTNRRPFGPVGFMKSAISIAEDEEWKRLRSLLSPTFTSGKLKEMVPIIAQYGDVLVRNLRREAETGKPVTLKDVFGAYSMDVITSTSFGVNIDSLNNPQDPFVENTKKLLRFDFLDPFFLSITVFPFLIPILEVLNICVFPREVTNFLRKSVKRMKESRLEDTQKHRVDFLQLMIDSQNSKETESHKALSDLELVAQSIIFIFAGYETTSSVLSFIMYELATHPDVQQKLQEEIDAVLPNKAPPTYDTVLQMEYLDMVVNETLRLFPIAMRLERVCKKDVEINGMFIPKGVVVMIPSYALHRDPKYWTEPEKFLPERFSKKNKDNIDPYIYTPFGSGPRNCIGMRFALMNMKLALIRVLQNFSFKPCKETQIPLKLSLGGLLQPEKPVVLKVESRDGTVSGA
Sequence of DNA dC->dU-editing enzyme APOBEC-3G (Homo sapiens) (Q9HC16 whole entry, looked up): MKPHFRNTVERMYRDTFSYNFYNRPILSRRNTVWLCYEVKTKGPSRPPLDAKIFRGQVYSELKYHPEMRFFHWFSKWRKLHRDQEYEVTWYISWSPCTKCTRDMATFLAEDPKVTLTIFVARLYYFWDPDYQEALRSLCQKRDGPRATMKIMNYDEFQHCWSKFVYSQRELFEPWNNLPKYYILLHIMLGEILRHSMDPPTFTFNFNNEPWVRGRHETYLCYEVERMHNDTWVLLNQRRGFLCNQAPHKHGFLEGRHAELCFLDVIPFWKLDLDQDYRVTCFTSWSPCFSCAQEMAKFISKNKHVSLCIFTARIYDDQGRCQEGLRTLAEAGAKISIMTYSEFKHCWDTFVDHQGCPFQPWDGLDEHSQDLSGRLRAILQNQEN
Sequence of Cytochrome P450 2D6 (Homo sapiens) (P10635 whole entry, looked up): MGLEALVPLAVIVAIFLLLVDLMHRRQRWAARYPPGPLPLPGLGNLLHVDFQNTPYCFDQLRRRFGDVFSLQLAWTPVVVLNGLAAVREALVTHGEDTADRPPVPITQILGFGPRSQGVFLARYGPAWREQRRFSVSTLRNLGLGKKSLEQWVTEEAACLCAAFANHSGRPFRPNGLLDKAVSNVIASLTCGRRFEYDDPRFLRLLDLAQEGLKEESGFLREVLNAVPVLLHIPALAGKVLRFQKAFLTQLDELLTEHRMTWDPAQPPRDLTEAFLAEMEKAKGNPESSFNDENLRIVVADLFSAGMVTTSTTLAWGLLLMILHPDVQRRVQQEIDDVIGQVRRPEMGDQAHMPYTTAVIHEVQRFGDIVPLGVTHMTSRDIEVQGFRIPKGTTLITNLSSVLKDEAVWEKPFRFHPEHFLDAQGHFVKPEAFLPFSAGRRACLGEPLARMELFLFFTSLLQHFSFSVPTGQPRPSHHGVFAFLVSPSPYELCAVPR
Sequence of 3',5'-cyclic-AMP phosphodiesterase 4B (Homo sapiens) (Q07343 whole entry, looked up): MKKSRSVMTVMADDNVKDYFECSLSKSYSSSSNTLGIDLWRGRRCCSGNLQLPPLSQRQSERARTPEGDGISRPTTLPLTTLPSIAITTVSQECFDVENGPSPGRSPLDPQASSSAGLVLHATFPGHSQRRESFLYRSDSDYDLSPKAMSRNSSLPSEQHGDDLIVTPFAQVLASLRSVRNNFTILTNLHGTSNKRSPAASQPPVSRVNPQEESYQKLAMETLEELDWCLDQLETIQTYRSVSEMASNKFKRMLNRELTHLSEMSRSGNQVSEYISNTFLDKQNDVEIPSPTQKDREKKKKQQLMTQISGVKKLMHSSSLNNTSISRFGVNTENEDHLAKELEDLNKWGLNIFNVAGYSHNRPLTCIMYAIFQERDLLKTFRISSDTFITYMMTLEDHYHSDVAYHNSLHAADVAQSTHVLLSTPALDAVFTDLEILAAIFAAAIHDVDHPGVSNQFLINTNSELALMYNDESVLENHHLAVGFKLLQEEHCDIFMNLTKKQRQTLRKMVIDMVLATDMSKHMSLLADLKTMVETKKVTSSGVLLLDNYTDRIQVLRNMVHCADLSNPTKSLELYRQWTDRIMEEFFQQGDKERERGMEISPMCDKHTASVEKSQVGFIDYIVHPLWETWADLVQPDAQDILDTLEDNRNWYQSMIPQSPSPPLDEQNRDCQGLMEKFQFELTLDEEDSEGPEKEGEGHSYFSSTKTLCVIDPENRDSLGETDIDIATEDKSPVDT
Sequence of Cytochrome P450 2C19 (Homo sapiens) (P33261 whole entry, looked up): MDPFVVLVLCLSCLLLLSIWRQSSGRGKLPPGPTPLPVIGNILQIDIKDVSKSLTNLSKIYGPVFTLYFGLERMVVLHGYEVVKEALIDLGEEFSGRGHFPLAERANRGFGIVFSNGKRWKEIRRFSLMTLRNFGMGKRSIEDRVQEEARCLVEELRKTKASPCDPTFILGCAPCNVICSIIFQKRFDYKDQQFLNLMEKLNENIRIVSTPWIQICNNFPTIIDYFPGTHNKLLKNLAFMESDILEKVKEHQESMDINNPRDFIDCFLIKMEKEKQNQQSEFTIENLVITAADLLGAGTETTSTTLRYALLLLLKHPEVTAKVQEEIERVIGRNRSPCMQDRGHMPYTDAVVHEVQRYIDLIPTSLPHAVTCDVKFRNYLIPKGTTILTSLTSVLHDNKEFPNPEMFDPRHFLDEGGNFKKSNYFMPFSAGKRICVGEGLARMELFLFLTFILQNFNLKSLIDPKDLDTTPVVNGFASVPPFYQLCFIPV

CC(C)c1cnc(NC(=O)Cc2ccccc2)s1
inactive: Potency [1] | Potency [2]

COc1ccc2c3c1O[C@H]1C[C@H](O)C=C[C@@]31CCN(C)C2
9.55%: max response [7, 21]
inactive: Potency [3] > 46 µM | Potency [4] > 46 µM | Potency [5] | Potency [6] | activity change, negative = inhibition [7] 3.95% | Potency [8] | Potency [1] | Potency [9]
14.8%: max response [7, 22]

COC(=O)[C@@H]1[C@H]2C[C@H]3c4[nH]c5ccccc5c4CCN3C[C@H]2CC[C@@H]1O
inactive: Potency [1] | Potency [2]

CN(C)C1CCc2[nH]c3ccc(NC(=O)c4ccc(F)cc4)cc3c2C1 (centres undefined)
inactive: Potency [1] | Potency [9] | max response [10] -26.6%

COc1cccc(CCc2ccccc2OCC[C@@H]2C[C@@H](O)CN2C)c1
inactive: Potency [12] | Potency [1] | Potency [13]
active: Potency [11] 3.16 µM | Potency [10] 15.8 µM

C=CCn1c(=O)c2c(nc(-c3ccccc3)n2C)n(C)c1=O
inactive: Potency [1] | Potency [2]

NCCOB(c1ccccc1)c1ccccc1
active: Potency [14] 15.8 µM
inactive: Potency [3] > 46 µM | Potency [4] > 46 µM | Potency [5] | Potency [6] | Potency [12] | outcome [15] | outcome [16] | activity change, negative = inhibition [7] -7.96% and -2.88% | Potency [17] | Potency [8] | Potency [1] | Potency [9] | max response [10] 2.88%
-11.1% and 11.6%: max response [7, 22]
-4.57% and 13.6%: max response [7, 21]

CC(C)ON(C(C(=O)NO)C(C)C)S(=O)(=O)c1ccc(-c2ccccc2)cc1 (centres undefined)
inactive: Potency [1] | Potency [9]
active: Potency [10] 12.6 µM

CN1CCN(C2=Cc3ccccc3Oc3ccc(Cl)cc32)CC1
active: Potency [14] 20 µM | Potency [18] 0.0398 µM | Potency [19] 3.98 µM
inactive: Potency [3] > 46 µM | Potency [4] > 46 µM | Potency [5] | Potency [12] | Potency [8] | Potency [1] | Potency [9] | max response [10] 13.7%

C=C[C@@]1(C)CC(=O)[C@@]2(O)[C@@]3(C)[C@@H](O)CCC(C)(C)[C@@H]3[C@H](OC(=O)CCN(C)C)[C@H](OC(C)=O)[C@@]2(C)O1
-14.6%: max response [7, 21]
active: Potency [11] 2.51 µM | Potency [19] 0.251 µM | Potency [13] 14.1 µM
-17.4%: max response [7, 22]
inactive: Potency [14] | Potency [3] > 46 µM | Potency [4] > 46 µM | Potency [5] | Potency [12] | activity change, negative = inhibition [7] -1.7% | Potency [17] | Potency [8] | Potency [1] | Potency [9]

C[C@@H](NCc1cc(Br)cc2[nH]c(=O)c(=O)[nH]c12)P(=O)(O)O
active: Potency [3] 0.264 µM
inactive: Potency [14] | Potency [4] > 46 µM | Potency [5] | Potency [20] | Potency [17] | Potency [8] | Potency [1] | Potency [9] | Potency [13]

COc1ccc(Cl)cc1N=Nc1ncc[nH]1
active: Potency [14] 0.631 µM | Potency [18] 2.51 µM | Potency [13] 35.5 µM
inactive: Potency [3] > 46 µM | Potency [4] > 46 µM | Potency [5] | Potency [12] | Potency [8] | Potency [1] | Potency [9]
